Data published in PubChem BioAssay.
Calls of active or inactive are those of the source. Unless noted, the rule behind the calls is not given here.

Assays:
[1] = system: Wnt5a (protein binding on small-molecule microarray); test: Wnt5a binders on small-molecule microarray, primary screen, biophysical, 635/667 nm fluorescence (AID 1142); details: 635 nm fluorescence, higher = more signal;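 note: fluorescence read at 667 nm with signal to noise per printed feature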
[2] = cell viability in Huh7 cells, primary screen, cytotoxicity control for HCV replication inhibitor project, CellTiter-Glo luminescence, basal, 48 h (AID 1143); details: Huh7 HCV replicon, higher = more signal, called active from +8 up or from −8 down;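 note: Huh7 hepatoma cells carrying a hepatitis C replication reporter with no stimulus; test concentration not given here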
[3] = P. aeruginosa biofilm formation inhibitors, primary screen, PAO1 strain, BacTiter-Glo luminescence, LB-PBS (AID 1144); details: 12 h, higher = more signal
[4] = CREB reporter modulators without forskolin, primary screen, cell-based, PC12, CRE-LacZ reporter, unstimulated (AID 1145); details: no forskolin, luminescence, 4.5 h, higher = more signal, called active from +8 up or from −8 down
[5] = CREB reporter modulators under forskolin, primary screen, cell-based, PC12, CRE-LacZ reporter, forskolin-stimulated (AID 1146); details: luminescence, 4.5 h, higher = more signal, called active from +8 up or from −8 down;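 note: PC12 cells with 6xCRE LacZ reporter stimulated by forskolin 10 µM; beta-galactosidase reporter signal reflecting CREB driven transcription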
[6] = target: Streptavidin (Streptomyces avidinii) (UniProt P22629); test: streptavidin binders on small-molecule microarray, primary screen, artefact control for SMM compound annotation, biophysical, 635/667 nm fluorescence (AID 1147); details: streptavidin binding, higher = more signal;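 note: signal reflects streptavidin binding to arrayed compounds as a control protein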
Streptavidin (Streptomyces avidinii), sequence (P22629 whole entry, looked up): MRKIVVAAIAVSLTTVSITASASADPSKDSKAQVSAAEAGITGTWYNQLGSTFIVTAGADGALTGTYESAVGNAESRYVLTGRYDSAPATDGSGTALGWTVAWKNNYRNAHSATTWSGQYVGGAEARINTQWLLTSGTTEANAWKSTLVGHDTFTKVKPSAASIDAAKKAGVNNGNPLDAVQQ

[7] = small-molecule binders of probe aInhba, primary screen, biochemical, small-molecule microarray, 635/667 nm fluorescence (AID 1148); details: higher = more signal;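 note: score merges 667nm spot fluorescence with signal-to-noise for antibody binding to printed compounds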
[8] = target: Torsin-1A (Homo sapiens) (UniProt O14656); test: torsin A binders from cell lysate, primary screen, small-molecule microarray, wild-type, 635/667 nm (AID 1149); details: COS7 hTOR1A-WT lysate, 635 nm fluorescence, higher = more signal
Torsin-1A (Homo sapiens), sequence (O14656 whole entry, looked up): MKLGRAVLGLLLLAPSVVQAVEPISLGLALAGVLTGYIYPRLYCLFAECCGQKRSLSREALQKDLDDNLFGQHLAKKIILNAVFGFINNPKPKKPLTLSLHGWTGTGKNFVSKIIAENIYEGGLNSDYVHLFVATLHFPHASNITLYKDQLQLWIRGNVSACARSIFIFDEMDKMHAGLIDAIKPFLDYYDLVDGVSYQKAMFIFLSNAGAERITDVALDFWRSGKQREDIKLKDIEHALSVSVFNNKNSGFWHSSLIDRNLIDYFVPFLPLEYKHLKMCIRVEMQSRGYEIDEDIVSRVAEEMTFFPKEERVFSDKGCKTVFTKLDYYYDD

[9] = target: Torsin-1A (Homo sapiens) (UniProt O14656); test: small-molecule binders of mutant TOR1A in lysate, primary screen, cell lysate, small-molecule microarray, COS7 lysate, 635/667 nm fluorescence (AID 1150); details: COS7 hTOR1A mutant lysate, 635 nm fluorescence, higher = more signal;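 note: score pools 667 nm emission and signal to noise measuring lysate protein binding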
[10] = system: Sonic hedgehog protein (Shh); test: small-molecule binders of Shh protein, primary screen, biochemical, small-molecule microarray, 635/667 nm fluorescence (AID 1151); details: small-molecule microarray binding, 635 nm fluorescence; higher = more signal;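 note: Shh protein binding to compounds spotted on small-molecule microarray slides; score combines spot fluorescence intensity with signal-to-noise across triplicate slides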
[11] = E. coli DRC41 culture turbidity changes, primary screen, E. coli filamentation inducer project, strain DRC41, OD650, 48 h (AID 1152);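 note: E. coli MC1000 strain DRC41 lacking acrAB efflux pump and sulA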; details: E. coli DRC41 (acrAB sulA), higher = more signal, called active from +8 up or from −8 down
[12] = small-molecule binders of probe aLefty1, primary screen, biochemical, small-molecule microarray, 635/667 nm fluorescence (AID 1153); details: higher = more signal;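 note: score merges spot fluorescence with signal-to-noise ratio from the scanned slide images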
[13] = PSAC antagonists in infected red cells, primary screen, cell-based, P. falciparum Indochina, OD700, 1 h (AID 1154); details: P. falciparum Indochina infected RBC osmotic lysis, higher = more signal, called active from +8 up or from −8 down
[14] = PSAC antagonists in infected red cells, primary screen, cell-based, P. falciparum Indochina, OD700, 2 h (AID 1155);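 note: lysis reports solute entry through the parasite surface anion channel PSAC; channel blockers reduce lysis of infected cells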; details: P. falciparum Indochina infected erythrocytes, osmotic lysis OD700; higher = more signal, called active from +8 up or from −8 down
[15] = osmotic lysis modulators in infected erythrocytes, primary screen, PSAC antagonist project, cell-based, P. falciparum Indochina, OD700, 3 h (AID 1156); details: higher = more signal, called active from +8 up or from −8 down
[16] = PSAC antagonists in infected red cells, primary screen, cell-based, P. falciparum Indochina, OD700, 18 h (AID 1157); details: P. falciparum Indochina infected erythrocytes, osmotic lysis OD700, 18 h; higher = more signal, called active from +8 up or from −8 down
[17] = modulators of S6 phosphorylation in cells, primary screen, cell-based, A549, cytoblot, luminescence, serum-stimulated (AID 1158); details: A549 phospho-S6 cytoblot, 5 h, higher = more signal;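 note: serum-stimulated A549 lung adenocarcinoma cells; signal is phosphorylated S6 detected by cytoblot immunostaining with HRP secondary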
[18] = target: NADPH oxidase 2 (Homo sapiens) (UniProt P04839); test: NOX2-dependent H2O2 signal modulators, primary screen, NOX inhibitor project, cell-based, HEK293-NOX2, PMA-stimulated, Amplex Red fluorescence (AID 1159); details: 45 min, higher = more signal, called active from +8 up or from −8 down; note: test concentration not given here
NADPH oxidase 2 (Homo sapiens), sequence (P04839 whole entry, looked up): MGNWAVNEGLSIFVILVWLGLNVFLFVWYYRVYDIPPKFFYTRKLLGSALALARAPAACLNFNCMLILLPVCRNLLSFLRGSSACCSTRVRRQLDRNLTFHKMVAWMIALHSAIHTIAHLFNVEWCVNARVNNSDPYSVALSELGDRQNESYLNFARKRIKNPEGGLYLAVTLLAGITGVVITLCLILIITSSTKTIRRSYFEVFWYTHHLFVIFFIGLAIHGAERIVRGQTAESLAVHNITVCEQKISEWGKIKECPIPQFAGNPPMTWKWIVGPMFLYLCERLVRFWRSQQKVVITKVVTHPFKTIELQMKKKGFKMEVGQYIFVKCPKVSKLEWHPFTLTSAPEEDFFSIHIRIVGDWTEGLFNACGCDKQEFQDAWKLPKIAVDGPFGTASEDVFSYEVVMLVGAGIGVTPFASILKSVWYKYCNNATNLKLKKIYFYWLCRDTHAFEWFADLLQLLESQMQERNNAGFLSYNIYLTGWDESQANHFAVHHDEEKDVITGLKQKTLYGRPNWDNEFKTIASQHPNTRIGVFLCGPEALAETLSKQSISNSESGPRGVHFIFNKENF

[19] = target: NADPH oxidase 4 (Homo sapiens) (UniProt Q9NPH5); test: NOX4-dependent H2O2 signal modulators, primary screen, NOX inhibitor project, cell-based, HEK293-NOX4, tetracycline-induced, Amplex Red fluorescence (AID 1160); details: 45 min, higher = more signal, called active from +8 up or from −8 down
NADPH oxidase 4 (Homo sapiens), sequence (Q9NPH5 whole entry, looked up): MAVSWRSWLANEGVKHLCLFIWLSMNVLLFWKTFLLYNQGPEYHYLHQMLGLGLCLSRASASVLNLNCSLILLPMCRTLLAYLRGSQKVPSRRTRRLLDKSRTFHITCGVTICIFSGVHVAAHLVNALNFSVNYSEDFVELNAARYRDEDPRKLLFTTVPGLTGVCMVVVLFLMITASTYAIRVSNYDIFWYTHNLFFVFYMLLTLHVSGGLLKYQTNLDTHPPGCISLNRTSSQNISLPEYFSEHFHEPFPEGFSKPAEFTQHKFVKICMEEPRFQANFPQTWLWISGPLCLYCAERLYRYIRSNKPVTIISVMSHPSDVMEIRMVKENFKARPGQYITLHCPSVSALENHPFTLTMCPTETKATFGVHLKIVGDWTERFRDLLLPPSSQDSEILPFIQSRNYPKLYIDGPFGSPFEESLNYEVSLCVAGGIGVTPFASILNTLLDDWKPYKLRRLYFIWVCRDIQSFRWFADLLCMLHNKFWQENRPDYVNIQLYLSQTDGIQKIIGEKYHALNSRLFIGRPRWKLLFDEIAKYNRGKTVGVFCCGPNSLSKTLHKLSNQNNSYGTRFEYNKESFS

[20] = target: NADPH oxidase 5 (Homo sapiens) (UniProt Q96PH1); test: NOX5-dependent H2O2 signal modulators, primary screen, NOX inhibitor project, cell-based, HEK293-NOX5, Amplex Red fluorescence (AID 1161); details: HEK293-NOX5, ionomycin, 45 min, higher = more signal
NADPH oxidase 5 (Homo sapiens), sequence (Q96PH1 whole entry, looked up): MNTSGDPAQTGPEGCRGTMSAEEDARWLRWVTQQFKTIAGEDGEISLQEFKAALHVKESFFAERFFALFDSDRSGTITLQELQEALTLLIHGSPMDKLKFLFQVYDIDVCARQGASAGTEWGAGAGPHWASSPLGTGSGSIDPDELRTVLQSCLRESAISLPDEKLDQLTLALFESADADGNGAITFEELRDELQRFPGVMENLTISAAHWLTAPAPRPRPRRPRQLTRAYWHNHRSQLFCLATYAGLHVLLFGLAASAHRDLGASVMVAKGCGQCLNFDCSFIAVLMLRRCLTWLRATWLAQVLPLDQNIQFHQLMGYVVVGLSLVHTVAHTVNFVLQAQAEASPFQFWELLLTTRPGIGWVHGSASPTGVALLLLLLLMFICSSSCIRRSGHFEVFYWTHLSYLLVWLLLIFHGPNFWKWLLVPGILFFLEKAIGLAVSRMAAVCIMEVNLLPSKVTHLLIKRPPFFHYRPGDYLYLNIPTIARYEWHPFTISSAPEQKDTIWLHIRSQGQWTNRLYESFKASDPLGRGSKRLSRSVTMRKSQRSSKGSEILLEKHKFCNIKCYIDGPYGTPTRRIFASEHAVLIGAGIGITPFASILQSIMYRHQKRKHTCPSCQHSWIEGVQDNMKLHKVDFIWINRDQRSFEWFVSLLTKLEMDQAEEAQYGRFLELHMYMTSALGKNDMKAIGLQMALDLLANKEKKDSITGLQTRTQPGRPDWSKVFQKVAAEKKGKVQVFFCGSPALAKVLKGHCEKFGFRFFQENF

Row | SMILES | composite z-score [1] | z-score [2] | z-score [3] | z-score [4] | z-score [5] | composite z-score [6] | composite z-score [7] | composite z-score [8] | composite z-score [9] | composite z-score [10] | z-score [11] | composite z-score [12] | z-score [13] | z-score [14] | z-score [15] | z-score [16] | z-score [17] | z-score [18] | z-score [19] | z-score [20]
1 | CN(C)C(=O)[C@@]1(Cc2ccccc2CN=[N+]=[N-])COC(c2ccc(OCCCO)cc2)=N1 | 0.0037 | -3.16 (inactive) | -0.632 (inactive) | -1.34 (inactive) | -1.65 (inactive) | -0.0988 | -0.0288 | -0.184 | 0.715 | -1.22 | 2.37 (inactive) | 0.236 | 25.9 (active) | 11.1 (active) | 4.63 (inactive) | 1.67 (inactive) | 0.0188 | -4.96 (inactive) | -1.37 (inactive) | -3.41
2 | C=C(CCCC)/C(=C/C[C@H](OC(=O)c1ccncc1)c1ccc(OCCO)cc1)c1cnc2ccccc2c1 | 0.766 | -1.17 (inactive) | 0.15 (inactive) | 10.9 (active) | -0.574 (inactive) | 1.83 | -0.0221 | 1.03 | 0.667 | 1.4 | 0.339 (inactive) | 0.127 | 26.5 (active) | 11.9 (active) | 1.98 (inactive) | 1.31 (inactive) | -0.594 | -0.0888 (inactive) | 0.589 (inactive) | -0.964
3 | C=CC[C@]1(C(=O)NCC(O)CO)COC(c2ccc(OCCCO)cc2)=N1 (stereo not given in full) | 0.359 | 0.154 (inactive) | -0.055 (inactive) | 0.792 (inactive) | -0.282 (inactive) | -0.486 | 0.109 | 0.185 | 1.03 | -0.495 | -0.353 (inactive) | 0.174 | 3.8 (inactive) | 0.203 (inactive) | 0.99 (inactive) | 0.545 (inactive) | 0.18 | -0.261 (inactive) | 0.914 (inactive) | 0.462
4 | COC(=O)[C@@]1(Cc2ccccc2)[C@H]2c3cc(C(=O)N(C)C)n(CCSC(=N)N)c3C[C@H]2CN1C(=O)c1ccccc1 | -0.042 | 0.0619 (inactive) | -0.367 (inactive) | 0.583 (inactive) | 0.53 (inactive) | -0.405 | 0.0444 | -0.524 | -0.209 | -0.564 | -0.817 (inactive) | 0.138 | 0.929 (inactive) | 0.542 (inactive) | 0.746 (inactive) | 0.494 (inactive) | -0.0307 | 0.251 (inactive) | -0.357 (inactive) | -1.01
5 | O=C(O)[C@H](Cc1ccccc1)n1cc(C2(O)CCCCC2)nn1 | 0.0358 | 0.316 (inactive) | 0.552 (inactive) | 0.367 (inactive) | 0.317 (inactive) | -0.338 | -0.0221 | 0.221 | 0.327 | -0.0164 | -0.976 (inactive) | 0.592 | 0.0438 (inactive) | -0.879 (inactive) | -0.472 (inactive) | -0.281 (inactive) | 0.347 | 1.01 (inactive) | 0.715 (inactive) | 0.31
6 | C=CC[C@@]12N=C(c3ccc(OCCCO)cc3)O[C@@H]1c1ccccc1N(CCC)C2=O | 0.318 | -4.06 (inactive) | -1.29 (inactive) | 0.69 (inactive) | -0.707 (inactive) | -0.0328 | -0.0185 | -0.1 | 0.204 | 1.84 | 1.39 (inactive) | 0.568 | 35.3 (active) | 36.6 (active) | 1.75 (inactive) | 6.24 (inactive) | 0.697 | -3.4 (inactive) | -0.215 (inactive) | -1.75
7 | C=CCOC(=O)[C@H]1[C@@H]2C(=O)O[C@@H](c3ccccc3)[C@@H](c3ccccc3)N2[C@@H](c2ccc(OCCOC(=O)[C@@H]3C[C@@H]4C(=O)N[C@@H](CCCC[N+](C)(C)C)C(=O)N4[C@@H]3c3ccc(O)cc3)cc2)[C@]12C(=O)Nc1ccc(I)cc12 | 1.02 | -0.56 (inactive) | 0.201 (inactive) | 0.553 (inactive) | 1.07 (inactive) | 0.0756 | 0.632 | 1.16 | 1.57 | 2.05 | -1.78 (inactive) | 0.521 | -1.03 (inactive) | -0.497 (inactive) | 5.53 (inactive) | -0.582 (inactive) | -2.1 | 1.66 (inactive) | -1.21 (inactive) | 0.61
8 | CC1CC/C=C\[C@H]2OC34C=CCN(CCN5CCOCC5)C(=O)[C@H]3N(CCCO)C(=O)[C@@H]4C2C(=O)O1 (stereo not given in full) | -0.239 | 0.0123 (inactive) | 1.13 (inactive) | -0.887 (inactive) | -0.0703 (inactive) | -0.601 | -0.154 | -0.0243 | 0.0876 | 0.624 | -0.576 (inactive) | -0.0518 | 0.811 (inactive) | 0.354 (inactive) | -0.513 (inactive) | 0.136 (inactive) | 1.38 | 0.638 (inactive) | -1.71 (inactive) | 0.947
